Test systems include NCI-H23 lung; NCI-H226 lung; NCI-H322M lung; HOP-62 NSCLC; NCI-H460 lung; NCI-H522 lung; A549/ATCC NSCLC; 786-0 renal; COLO 205 colon; DU-145 prostate; K-562 leukemia; MALME-3M melanoma; MDA-MB-231 breast; RXF 393 renal; SF-268 CNS; SF-295 CNS; SF-539 CNS; UACC-257 melanoma; M14 melanoma.
Common to all, as to experiment: NCI-60 one-dose screen, 48 h (100 = growth as untreated, 0 = no growth, -100 = all killed)
What all share (details): 10 µM unless noted

This is part of a sample that, as a whole, favours compounds with a hit. Of some 83,000 tested, about 20% had one in any assay.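 Results are percent growth after 48 hours of single-concentration exposure. 100 means growth as in untreated cells, lower positive values show inhibition; negative values down to -100 show cell death.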 Values without a mark were called inactive. Activity calls are given as the source filed them. Rule for the calls: active = growth percent below 10; inactive = the rest.

In the case of `C=C(C)[C@@H]1CC[C@]2(C(N)=O)CC[C@]3(C)[C@H](CC[C@@H]4[C@@]5(C)CC[C@H](O)C(C)(C)[C@@H]5CC[C@]43C)[C@@H]12`, the growth was -27.1% [100 µM] (active) with NCI-H23 lung; -50.5% [100 µM] (active) with NCI-H226 lung; -58.9% [100 µM] (active) in the assay with NCI-H322M lung; -72.2% [100 µM] (active) in the assay with HOP-62 NSCLC; -37.5% [100 µM] (active) with NCI-H460 lung; -53.8% [100 µM] (active) with NCI-H522 lung. The growth with A549/ATCC NSCLC is -69.3% [100 µM] (active); in the assay with 786-0 renal it was -72.2% [100 µM] (active); with COLO 205 colon it was -66.2% [100 µM] (active); in the assay with DU-145 prostate, -33% [100 µM] (active); in the assay on K-562 leukemia, 4.57% [100 µM] (active); with MALME-3M melanoma, -57.1% [100 µM] (active). The growth with MDA-MB-231 breast is -28.4% [100 µM] (active); with RXF 393 renal it was -49.3% [100 µM] (active); in the assay on SF-268 CNS, 4.41% [100 µM] (active); in the assay with SF-295 CNS, -57.7% [100 µM] (active); in the assay on SF-539 CNS, -70.5% [100 µM] (active); in the assay with UACC-257 melanoma, -6.08% [100 µM] (active). In the assay with M14 melanoma, the growth is 8.8% [100 µM] (active).
For the molecule `Cc1cc(C)c(S(=O)(=O)/N=c2/n(-c3ccccc3)nc3n2CCN3C2=NCCN2)c(C)c1`, the growth is 86.7% with NCI-H23 lung; 89% in the assay with NCI-H226 lung; 87.1% in the assay with NCI-H322M lung; 86.8% with HOP-62 NSCLC; 71.8% in the assay with NCI-H460 lung; 103% with NCI-H522 lung. The growth in the assay with A549/ATCC NSCLC was 79.9%; in the assay on 786-0 renal, 89.1%; in the assay with COLO 205 colon it was -28.9% (active); with DU-145 prostate, 98%; in the assay on K-562 leukemia, 38.9%; in the assay with MALME-3M melanoma, 50.7%. In addition, the growth in the assay on MDA-MB-231 breast is 67.7%; in the assay with RXF 393 renal it was 54.9%; in the assay on SF-268 CNS, 81.4%; in the assay with SF-295 CNS, 95.8%; in the assay with SF-539 CNS, 88.8%; with UACC-257 melanoma, 92%. Moreover, the growth with M14 melanoma is 98.9%.
In the case of `CCOC(=O)c1cc(C#N)n2ncc3ccccc3c12`, the growth in the assay on NCI-H23 lung was 94.1%; in the assay with NCI-H226 lung, 91.2%; with NCI-H322M lung it was 102%; in the assay with HOP-62 NSCLC, 90.8%; in the assay with NCI-H460 lung, 101%; with NCI-H522 lung it was 93.3%. For the same molecule, the growth in the assay with A549/ATCC NSCLC is 100%; in the assay with 786-0 renal, 95.7%; in the assay with COLO 205 colon, 118%; in the assay on DU-145 prostate, 109%; with K-562 leukemia, 95.1%; in the assay on MALME-3M melanoma, 102%. The growth in the assay on MDA-MB-231 breast is 98.6%; with RXF 393 renal it was 102%; in the assay on SF-268 CNS, 101%; in the assay with SF-295 CNS, 103%; with SF-539 CNS it was 89%; with UACC-257 melanoma it was -53.6% (active). Moreover, the growth with M14 melanoma is 93.2%.
As to `CC1(C)CC[C@]2(C(N)=O)CC[C@]3(C)C(=CC[C@@H]4[C@@]5(C)C/C(=C/c6cccnc6)C(=O)C(C)(C)[C@@H]5CC[C@]43C)[C@@H]2C1`, the growth was -2.72% [100 µM] (active) with NCI-H23 lung; -36.8% [100 µM] (active) with NCI-H226 lung; -57.3% [100 µM] (active) with NCI-H322M lung; -55.5% [100 µM] (active) in the assay with HOP-62 NSCLC; -51.8% [100 µM] (active) in the assay with NCI-H460 lung; -59.7% [100 µM] (active) in the assay on NCI-H522 lung. Besides, the growth in the assay on A549/ATCC NSCLC was -35.9% [100 µM] (active); in the assay with 786-0 renal it was -38.4% [100 µM] (active); in the assay on COLO 205 colon, -57.6% [100 µM] (active); with DU-145 prostate, -18% [100 µM] (active); in the assay on K-562 leukemia, 4.29% [100 µM] (active); in the assay on MALME-3M melanoma, -75.9% [100 µM] (active). Further, the growth in the assay with MDA-MB-231 breast was -45.2% [100 µM] (active); with RXF 393 renal, -63% [100 µM] (active); with SF-268 CNS it was -5.09% [100 µM] (active); in the assay on SF-295 CNS it was -53.9% [100 µM] (active); in the assay on SF-539 CNS, -61.5% [100 µM] (active); in the assay with UACC-257 melanoma, -54.7% [100 µM] (active). Also, the growth in the assay on M14 melanoma was -11.2% [100 µM] (active).
As to `CCOC(=O)c1nn(C2CCCCO2)c2ccc(NC(=O)Cn3nnc4ccccc43)cc12` (stereo not drawn), the growth is 102% in the assay with NCI-H23 lung; 109% in the assay on NCI-H226 lung; 96.9% with NCI-H322M lung; 98.8% with HOP-62 NSCLC; 100% in the assay with NCI-H460 lung; 102% in the assay on NCI-H522 lung. Further, the growth with A549/ATCC NSCLC was 102%; in the assay on 786-0 renal it was 90.9%; in the assay on COLO 205 colon, 120%; in the assay with DU-145 prostate, 104%; with K-562 leukemia, 91.3%; in the assay on MALME-3M melanoma it was 105%. Also, the growth in the assay with MDA-MB-231 breast is 96.4%; in the assay on RXF 393 renal, 125%; in the assay with SF-268 CNS, 101%; in the assay on SF-295 CNS, 99.3%; with SF-539 CNS, 100%; in the assay with UACC-257 melanoma, 100%. Further, the growth with M14 melanoma was 102%.
On to `C[C@H]1[C@H](C)CC[C@]2(C(=O)N3CCN(C)CC3)CC[C@]3(C)C(=CC[C@@H]4[C@@]5(C)C/C(=C/c6ccco6)C(=O)C(C)(C)[C@@H]5CC[C@]43C)[C@H]12`, for which the growth is 32.5% [100 µM] in the assay on NCI-H23 lung; 37.4% [100 µM] in the assay on NCI-H226 lung; 51.6% [100 µM] in the assay on NCI-H322M lung; 35.8% [100 µM] with HOP-62 NSCLC; 6.22% [100 µM] (active) in the assay on NCI-H460 lung; 4.91% [100 µM] (active) in the assay on NCI-H522 lung. Further, the growth was 24.8% [100 µM] in the assay with A549/ATCC NSCLC; 40.6% [100 µM] with 786-0 renal; 40.4% [100 µM] in the assay on COLO 205 colon; 50.4% [100 µM] in the assay on DU-145 prostate; 28.2% [100 µM] in the assay on K-562 leukemia; 45.7% [100 µM] with MALME-3M melanoma. The growth in the assay on MDA-MB-231 breast is 15.6% [100 µM]; in the assay on RXF 393 renal, 55.1% [100 µM]; in the assay on SF-268 CNS, 50.3% [100 µM]; with SF-295 CNS, 29.8% [100 µM]; with SF-539 CNS, 46.2% [100 µM]; in the assay on UACC-257 melanoma, 22.5% [100 µM]. For the same molecule, the growth with M14 melanoma is 48.8% [100 µM].
In the case of `CN(Cc1cccc(C(F)(F)F)c1)C(=O)[C@@H](CC(=O)N1CCC(N2CCCCC2)CC1)N1C(=O)[C@@H](N2C(=O)OC[C@@H]2c2ccccc2)[C@H]1/C=C/c1ccccc1`, the growth with NCI-H23 lung was 93.9%; with NCI-H226 lung it was 85.1%; with NCI-H322M lung it was 93.5%; in the assay on HOP-62 NSCLC it was 81.2%; in the assay with NCI-H460 lung, 89%; with NCI-H522 lung it was 96.1%. The growth in the assay on A549/ATCC NSCLC was 80.6%; with 786-0 renal, 75.4%; with COLO 205 colon it was 72.2%; in the assay with DU-145 prostate it was 103%; with K-562 leukemia, 65.7%; in the assay on MALME-3M melanoma it was 96.8%. The growth was 55.7% in the assay with MDA-MB-231 breast; 76.3% in the assay with RXF 393 renal; 77.8% in the assay with SF-268 CNS; 90.8% with SF-295 CNS; 81.9% in the assay on SF-539 CNS; 88.9% in the assay on UACC-257 melanoma. In addition, the growth in the assay with M14 melanoma is 98.7%.

(Values after PubChem BioAssay (NCI).)
